Source: PubChem BioAssay (National Center for Advancing Translational Sciences (NCATS))
Cruzain noTriton = blocks cruzain activity in detergent-free assay; purified cruzain, Z-FR-AMC fluorescence, no detergent; Potency, µM, most hits filed as inhibitors; 2.3% of 200,000 active; further: nearly all actives have a fitted effect of over 40% in size
Target sequence (P25779 123-467 limits assumed): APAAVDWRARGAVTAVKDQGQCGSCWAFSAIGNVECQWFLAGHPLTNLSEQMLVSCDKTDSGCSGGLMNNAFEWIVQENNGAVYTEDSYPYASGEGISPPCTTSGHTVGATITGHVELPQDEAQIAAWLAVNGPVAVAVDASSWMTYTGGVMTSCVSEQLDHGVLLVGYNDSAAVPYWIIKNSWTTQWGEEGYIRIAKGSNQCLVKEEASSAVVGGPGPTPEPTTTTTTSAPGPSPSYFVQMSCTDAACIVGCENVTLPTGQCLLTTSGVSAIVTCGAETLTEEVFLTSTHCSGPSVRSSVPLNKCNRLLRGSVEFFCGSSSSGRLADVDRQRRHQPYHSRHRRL
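Purified cruzain at 1.5 nM, pre-incubated 15 min with compound at room temperature in 100 mM sodium acetate pH 5.5, 5 mM DTT, 0.00005% Triton X-100. Reaction started with 2 uM Z-FR-AMC; AMC fluorescence increase over 60 s gives rate.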
NS1 inh = blocks influenza NS1 protein function | 0.4% of 270,000 active | Potency, µM (highest dose often 46.1 µM) | AID 2326; calls by dose curve; further: actives are rising curves; nearly all actives have a fitted effect of over 50% in size
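Compounds were scored for reversing the slow growth caused by influenza A NS1 in S. cerevisiae, measured by optical density at 600 nm. Assay medium contained 2% galactose at pH 6.0; NS1-free yeast of the same strain were the positive control.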
Cruzain Triton = cruzain (T. cruzi) inhibition with detergent. 0.43% of 200,000 active. P25779. Potency, µM, hits mostly inhibitors. purified cruzain, Z-FR-AMC fluorescence, 0.01% Triton; further: nearly all actives have a fitted effect of over 40% in size
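Detergent-containing run (0.01% Triton X-100) in acetate buffer pH 5.5 with 5 mM DTT: enzyme at 1.5 nM final, 15 min compound preincubation at room temperature, then 2 uM Z-FR-AMC substrate. Activity taken as 60 s fluorescence increase at 360/450 nm.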
A number is an active result; – = inactive; ? = inconclusive; · = no result given; ! = not confirmed by another sample. The entries come from a sample that favours hits as a whole. Unless noted, the call rests on the fitted dose curve; in most records, active means well fitted curve in the direction sought with a large enough effect; inconclusive means small, poorly fitted or top-dose-only effect, or another doubt; inactive means no such curve, though single readings can be large; an effect the other way counts as inactive or inconclusive.

SMILES	Cruzain noTriton	NS1 inh	Cruzain Triton
Oc1csc(Cc2nc(-c3ccc(-c4ccccc4)cc3)cs2)n1	10µM	–	–
COc1ccc(C2CC(=O)c3cc(-c4nc(-c5cccc([N+](=O)[O-])c5)cs4)c(=O)n(-c4ccccc4C)c3C2)cc1 (stereo not given)	–	·	–
O=C(Nc1ccc(-c2nc3ccccc3s2)c(OC(=O)c2ccccc2)c1)c1ccccc1	25µM	–	–
CCOC(=O)C1=C(C)NC(=S)NC1c1ccc(OC(=O)c2ccco2)cc1 (stereo not given)	?	–	–
O=C1C(SCCO)=C(SCCO)C(=O)c2ccccc21	25µM!	–	?
COc1ccc(Cl)cc1C(=O)NNC(=S)NC(=O)c1cc(-c2ccc(Cl)cc2)nc2ccccc12	3.2µM	–	–
Cc1cccc(C2=N[C@@H](Cc3ccccc3)CO2)c1	–	·	–
COCC(=O)NCCc1nc2ccccc2[nH]1	?	–	–
N#CC(=NCCO)C1=C(O)c2ccccc2C1=O	–	–	–
O=C(Nc1nnc(-c2ccc3c(c2)OCCO3)o1)c1ccc(Cc2ccccc2)cc1	13µM	–	–
O=C(CNC(=O)c1cccc(F)c1)OCC(=O)N1CCN(C(=O)c2ccco2)CC1	·	–	·
Cc1ccc(SC/C(O)=C(\C#N)c2nc3ccccc3s2)cc1	25µM	–	–
Clc1ccc2[nH]c3c(NCC4CCCO4)ncnc3c2c1 (stereo not given)	20µM	–	?
CCOC(=O)c1c(NC(=O)CSc2nnc(-c3c[nH]c4ccccc34)n2CCOC)sc2c1CCCCC2	–	–	–
Cc1cccc(NC(=O)/C(C#N)=C/c2ccc(C)o2)c1	–	·	–
COc1ccccc1Nc1nc(-c2sc(N)nc2C)cs1	·	–	·
O=C(CNC(=O)c1cccc(F)c1)OCC(=O)N1CCCCC1	?	–	25µM
COc1cc(/C=N/Nc2ccc3ccccc3c2)ccc1OC(=O)c1ccco1	25µM	–	–
O=C(NCCc1nc2ccccc2[nH]1)c1ccc([N+](=O)[O-])cc1	·	–	·
O=c1c(-c2ccccc2)nc2cnc(N3CCOCC3)nc2n1CCc1ccccc1	–	·	–
CC1=C[N+](=O)c2ccccc2[N+]1=O	–	–	–
COC(=O)c1c(NC(=O)CN2C(=O)NC3(CCC(C(C)(C)C)CC3)C2=O)sc2c1CCCCC2 (stereo not given)	16µM	–	–
CCCNC(=O)c1c(NC(=O)C2COc3ccccc3O2)sc2c1CCCC2 (stereo not given)	20µM	–	–
CC(C)C(NS(=O)(=O)c1cccs1)C(=O)NCCN1CCN(c2ccccc2)CC1 (stereo not given)	25.1µM	–	20µM
CNC(=O)c1cc2c(=O)n3cc(C)ccc3nc2n(C(C)C)c1=N	?	–	28.2µM
SMILES	Cruzain noTriton	NS1 inh	Cruzain Triton
O=C(CCNS(=O)(=O)c1ccc2c(c1)CCN2C(=O)C1CC1)N1CCN(c2ccc(F)cc2)CC1	–	·	–
COc1ccc2c(c1-c1c3c(cc(Br)c1OC)CCCC3)CCCC2	–	·	–
CCOC(=O)c1ccc(N2N=C(C)/C(=C/C=C/c3ccco3)C2=O)cc1	?	–	–
COc1ccc(CNC(=O)C(=O)NCC(c2ccco2)S(=O)(=O)c2ccc(Cl)cc2)cc1 (stereo not given)	–	·	–
N#C/C(=C\Nc1ccc2c(c1)OCCO2)c1nc(-c2ccccc2)cs1	?	–	–
COc1ccc2nc(-n3c(C)ccc3C)sc2c1	–	–	–
COc1ccc(-c2nc(NC(C)=O)sc2-c2ccc(OC)cc2)cc1	·	–	·
Cc1c(Cl)cccc1-n1ncc(C(=O)Nc2ccc3c(c2)OCCO3)c1C1CCN(C(=O)OC(C)(C)C)CC1	–	·	–
CC(=O)c1ccc(NC(=O)C2CCC(CNS(=O)(=O)c3ccc4c(c3)CCCC(=O)N4)CC2)cc1 (stereo not given)	–	·	–
CCOc1ccccc1N(C)C(=O)c1sc2nc3n(c(=O)c2c1C)CCCC3	–	·	–
O=C(Nc1ccc2oc(-c3ccc4ccccc4c3)nc2c1)c1cc(Cl)ccc1Cl	5µM	·	–
COc1cccc(CS(=O)(=O)c2nnnn2CC(C)C)c1	–	·	–
Cc1noc(C)c1-c1nccc(N2CCN(C)CC2)n1	–	·	–
Cc1onc(-c2ccccc2Cl)c1C(=O)OCC(=O)c1ccc2c(c1)OCCO2	25.1µM	?	–
COc1cc(NC(=O)CSc2nc3ccccc3cc2Cc2ccccc2)cc(OC)c1	31.6µM	–	–
O=C(Nc1cnn(C23CC4CC(CC(C4)C2)C3)c1)c1cc(-c2ccccc2)on1	?	–	–
Cc1ccccc1CNC(=O)C1CCCCN1S(=O)(=O)c1ccc(F)cc1 (stereo not given)	–	·	–
O=C(Nc1ccc(-c2nc3ccccc3s2)c(O)c1)c1ccc(Br)cc1	–	·	–
CCS(=O)(=O)N1CCc2cc(C(=O)N3CCN(c4cccc(C(F)(F)F)c4)CC3)ccc21	–	·	–
Cc1nn(Cc2ccc(C(=O)n3cccn3)o2)c(C)c1Br	–	–	–
CC1=CC2C(=O)c3cccc(O)c3C(=O)C2C(O)=C1 (stereo not given)	–	·	–
CCc1cccc(N2C(=O)CS(=O)(=O)C23C(=O)N(Cc2ccccc2)c2ccc(C)cc23)c1 (stereo not given)	1.6µM	·	–
Cc1c(C(=O)OCc2nc3scc(-c4ccccc4)c3c(=O)[nH]2)cccc1[N+](=O)[O-]	?	–	–
CN(c1ccc(OCC(=O)Nc2nc(-c3ccccc3)cs2)cc1)S(=O)(=O)c1ccc(F)cc1	7.9µM	–	–
Cc1ccc(C2CC(=O)Oc3ccc(C(C)(C)C)cc32)cc1 (stereo not given)	–	·	–
SMILES	Cruzain noTriton	NS1 inh	Cruzain Triton
Cc1ccc(-c2nnc(NCc3nc4ccccc4[nH]3)c3ccccc23)cc1S(=O)(=O)N1CCOCC1	?	?	–
CCOC(=O)c1c(NC(=O)C2=C(C)NC(=S)NC2c2ccc(CC)cc2)sc(C)c1C (stereo not given)	10µM	?	–
COc1cc2c(cc1NC(=O)COc1ccccc1OC)oc1ccccc12	–	–	–
CC(OC(=O)c1ccccc1NS(=O)(=O)c1cccc(C(F)(F)F)c1)C(=O)N(C)Cc1ccccc1 (stereo not given)	–	–	–
COc1ccc(CNC(=O)c2ccc3c(c2)CCN3S(=O)(=O)c2ccc(Cl)cc2)cc1	?	·	–
O=C(CSc1nnc(COc2ccc(Cl)cc2)o1)N1CCN(c2ccccc2)CC1	–	?	–
CCCOC(=O)c1cccc(Nc2nc(CCC)cc(=O)[nH]2)c1	–	·	–
Cc1ccc(OCC(=O)Nc2c(Cl)ccc3nsnc23)cc1C	–	·	–
CC1c2nc3ccccc3n2C(CC(=O)NCc2ccccn2)C(=O)N1Cc1ccccc1 (stereo not given)	13µM	–	–
CCOC(=O)c1c(NC(=O)CSc2nnc3ccccn23)sc2c1CCC2	–	–	–
CCCCC/C=C\C/C=C\CCCCCCCC(=O)NCCc1ccc(O)c(O)c1	–	·	–
COc1ccccc1C(=O)NC1=NC(c2ccc(Br)cc2)CC(=O)N1 (stereo not given)	?	·	–
COc1ccc(CNC(=O)CCc2nc3cccnc3n2Cc2ccccc2)cc1	–	·	–
CCCCNC(=O)c1cccc(NC(=O)c2nsc3ccccc23)c1	–	·	–
Cc1cc(S(=O)(=O)n2ccnc2C(C)C)cc([N+](=O)[O-])c1C	–	·	–
